Test results as given in PubChem BioAssay AID1159580 (chemical genetic matrix, 2015).
Hit rate of the full screen: of about 5,500 compounds, about 2,000 (36%) were called active. Not shown: some 18% with an inconclusive outcome. Rule as the data show it: active = normalized growth mostly below about 0.91 (no sharp cut-off); inconclusive = no clear call, values can overlap the other calls; inactive = mostly above about 0.92. Some of the results follow.

Assay: chemical genetic growth profiling, strain panel (AID 1159580);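 also: tested at 20 µM; growth read once vehicle control cultures reached saturation at 30 °C; 1 = growth at the plate median or of vehicle wells; lower values mean less growth of the strain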
Conditions: S. cerevisiae deletion strains, growth OD
[1] = locus YAR019C, strain CDC15, active compounds read low
[2] = locus YBL105C, strain PKC1, active compounds read low
[3] = locus YBR135W, strain CKS1, active compounds read low
[4] = locus YBR136W, strain MEC1, active compounds read low
[5] = locus YBR160W, strain CDC28, active compounds read low
[6] = locus YDL017W, strain CDC7, active compounds read low
[7] = locus YDL028C, strain MPS1, active compounds read low
[8] = locus YDL101C, strain DUN1, active compounds read low
[9] = locus YDL108W, strain KIN28, active compounds read low
[10] = locus YDL132W, strain cdc53, active compounds read low
[11] = locus YDL214C, strain PRR2, active compounds read low
[12] = locus YDR052C, strain DBF4, active compounds read low
[13] = locus YDR054C, strain cdc34, active compounds read low
[14] = locus YDR226W, strain ADK1, active compounds read low
[15] = locus YDR477W, strain SNF1, active compounds read low
[16] = locus YER123W, strain YCK3, active compounds read low
[17] = locus YER133W, strain GLC7, active compounds read low
[18] = locus YFL009W, strain cdc4, active compounds read low
[19] = locus YFL029C, strain CAK1, active compounds read low
[20] = locus YFR003C, strain YPI1, active compounds read low
[21] = locus YFR019W, strain FAB1, active compounds read low
[22] = locus YFR028C, strain CDC14, active compounds read low
[23] = locus YGR040W, strain KSS1, active compounds read low
[24] = locus YGR052W, strain FMP48, active compounds read low
[25] = locus YGR092W, strain DBF2, active compounds read low
[26] = locus YHR030C, strain SLT2, active compounds read low
[27] = locus YHR079C, strain IRE1, active compounds read low
[28] = locus YHR082C, strain KSP1, active compounds read low
[29] = locus YHR205W, strain SCH9, active compounds read low
[30] = locus YIL147C, strain SLN1, active compounds read low
[31] = locus YJL095W, strain BCK1, active compounds read low
[32] = locus YJL128C, strain PBS2, active compounds read low
[33] = locus YJL157C, strain FAR1, active compounds read low
[34] = locus YJR016C, strain ILV3, active compounds read low
[35] = locus YJR066W, strain TOR1 (second series), active compounds read low
[36] = locus YJR066W, strain TOR1, active compounds read low
[37] = locus YKL048C, strain ELM1, active compounds read low
[38] = locus YKL067W, strain YNK1, active compounds read low
[39] = locus YKL101W, strain HSL1, active compounds read low
[40] = locus YKL193C, strain SDS22, active compounds read low
[41] = locus YKL203C, strain TOR2, active compounds read low
[42] = locus YLR113W, strain HOG1, active compounds read low
[43] = locus YLR133W, strain CKI1, active compounds read low
[44] = locus YLR403W, strain SFP1, active compounds read low
[45] = locus YML070W, strain DAK1, active compounds read low
[46] = locus YMR001C, strain CDC5, active compounds read low
[47] = locus YMR205C, strain PFK2 (second series), active compounds read low
[48] = locus YMR277W, strain FCP1, active compounds read low
[49] = locus YNL006W, strain LST8, active compounds read low
[50] = locus YNL020C, strain ARK1, active compounds read low
[51] = locus YNL161W, strain CBK1, active compounds read low
[52] = locus YNL183C, strain NPR1, active compounds read low
[53] = locus YNL207W, strain RIO2, active compounds read low
[54] = locus YNL222W, strain SSU72, active compounds read low
[55] = locus YNL307C, strain MCK1 (second series), active compounds read low
[56] = locus YOL078W, strain AVO1, active compounds read low
[57] = locus YOL136C, strain PFK27, active compounds read low
[58] = locus YOR061W, strain CKA2, active compounds read low
[59] = locus YOR119C, strain RIO1, active compounds read low
[60] = locus YOR231W, strain MKK1, active compounds read low
[61] = locus YOR329C, strain SCD5, active compounds read low
[62] = locus YPL031C, strain PHO85, active compounds read low
[63] = locus YPL153C, strain RAD53, active compounds read low
[64] = locus YPL204W, strain HRR25, active compounds read low
[65] = locus YPL209C, strain IPL1, active compounds read low
[66] = locus YPL256C, strain CLN2, active compounds read low
[67] = locus YPR025C, strain CCL1, active compounds read low
[68] = locus YPR106W, strain ISR1, active compounds read low
[69] = locus YPR111W, strain DBF20, active compounds read low
[70] = strain NNK1, active compounds read low
[71] = strain TSCII, active compounds read low

Measured: normalized growth

Clc1ccc(-c2noc(CSC3=NCCN3)n2)cc1
active: [42] 0.839
inactive: [1] 0.987 | [2] 0.987 | [3] 0.98 | [4] 0.981 | [5] 0.984 | [6] 0.986 | [7] 0.979 | [8] 0.989 | [9] 0.979 | [10] 0.98 | [11] 0.923 | [12] 0.981 | [13] 0.96 | [14] 0.975 | [15] 0.938 | [16] 0.904 | [17] 0.935 | [18] 0.978 | [19] 0.987 | [20] 0.974 | [21] 0.948 | [22] 0.971 | [23] 0.926 | [24] 0.964 | [25] 0.955 | [26] 0.93 | [27] 0.968 | [28] 1.02 | [29] 0.962 | [30] 0.969 | [31] 0.949 | [32] 0.912 | [33] 0.925 | [34] 0.974 | [35] 0.912 | [36] 1.08 | [37] 0.96 | [38] 0.933 | [39] 0.939 | [40] 0.976 | [41] 1.01 | [43] 0.959 | [44] 0.982 | [45] 0.912 | [46] 0.987 | [47] 0.938 | [48] 0.975 | [49] 0.985 | [50] 0.962 | [51] 0.965 | [52] 1.05 | [53] 0.988 | [54] 0.981 | [55] 0.946 | [56] 0.974 | [57] 0.941 | [58] 0.938 | [59] 1 | [60] 0.965 | [61] 0.981 | [62] 0.924 | [63] 0.92 | [64] 0.903 | [65] 0.986 | [66] 0.945 | [67] 0.986 | [68] 0.975 | [69] 0.97 | [70] 0.977 | [71] 0.986

COc1cc(Cl)c(NS(=O)(=O)c2cc(Br)c(Br)s2)c(OC)c1
inactive: [1] 0.96 | [2] 0.977 | [3] 0.967 | [4] 0.977 | [5] 0.958 | [6] 0.978 | [7] 0.96 | [8] 0.977 | [9] 0.957 | [10] 0.954 | [11] 0.916 | [12] 0.988 | [13] 0.953 | [14] 0.962 | [15] 0.904 | [16] 0.898 | [17] 0.918 | [18] 0.948 | [19] 0.956 | [20] 0.973 | [21] 0.964 | [22] 0.949 | [23] 0.888 | [24] 0.923 | [25] 0.831 | [27] 0.905 | [28] 0.924 | [29] 0.933 | [30] 0.961 | [31] 0.885 | [32] 0.923 | [33] 0.919 | [34] 0.972 | [35] 0.858 | [36] 0.896 | [37] 0.969 | [38] 0.9 | [39] 0.917 | [40] 0.959 | [41] 0.986 | [43] 0.959 | [44] 0.922 | [45] 0.916 | [46] 0.969 | [47] 0.948 | [48] 0.946 | [49] 0.955 | [50] 0.931 | [51] 0.97 | [52] 0.904 | [53] 0.962 | [54] 0.95 | [55] 0.902 | [56] 0.96 | [57] 0.901 | [58] 0.912 | [59] 0.918 | [60] 0.908 | [61] 0.965 | [62] 0.894 | [63] 0.866 | [64] 0.868 | [65] 0.976 | [67] 0.968 | [68] 0.954 | [69] 0.938 | [70] 0.975 | [71] 0.963
active: [26] 0.664 | [42] 0.815 | [66] 0.856
